PubChem BioAssay (NCATS)
Results filed as inconclusive are left out. Calls of active or inactive are those of the source. Unless noted, calls follow the shape of the dose curve; as a rule, active = well fitted curve in the direction sought with a large enough effect; inconclusive = small, poorly fitted or top-dose-only effect, or another doubt; inactive = no such curve, though single readings can be large; an effect the other way counts as inactive or inconclusive.

How the values were obtained:
[1] = AP1 Signaling Pathway (AID 357; active = well fitted curve in either direction with a large enough effect, not every such curve was filed as active; also: % is scaled to controls: 0 for no effect and ±100 for the full control effect); settings: ME-180 AP-1-bla reporter, EGF-induced, beta-lactamase ratio, 5 h; at 7.69 µM (top of the series) unless noted
How it was run: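 ME-180 cells with beta-lactamase reporter under AP-1 response element, stimulated with EC50 EGF; compounds tested in titration series, 5 h at 37 °C. CCF4 substrate added 2.5 h at room temperature; 460/530 nm emission ratio gave %activity and AC50.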

[2] = target: Cytochrome P450 1A2 (Homo sapiens) (UniProt P05177); assay: p450-cyp1a2 (AID 410; calls by dose curve; also: potency is read from the fitted curve at half-maximal effect;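 as to activity change, negative = inhibition: -100% = full effect of reference inhibitor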)
How it was run: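 Inhibition was calculated relative to 57 uM furafylline (full inhibition). The reaction used human CYP1A2 at 20nM with Luciferin-ME at its Km, 100uM, driven by an NADPH-regenerating system for 60 min at room temperature.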

[3] = NFAT Signaling Pathway (AID 444; active = well fitted curve in either direction with a large enough effect, not every such curve was filed as active;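 also: carbachol stimulus at about its EC50 of 1 µM final; % is scaled to controls: 0 for no effect and ±100 for the full control effect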); settings: Jurkat NFAT-bla M1, carbachol, beta-lactamase ratio, 5 h; at 7.69 µM (top of the series) unless noted
How it was run: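 Read-out: CCF4 FRET ratio (460 nm/530 nm) after 1 h RT dye loading, used for %activity and AC50 from titration series. Cells: Jurkat NFAT-β-lactamase/M1 line, treated with compound plus 1 uM carbachol for 5 h, 37 °C.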

[4] = Stat Signaling Pathway (AID 446; active = well fitted curve in either direction with a large enough effect, not every such curve was filed as active;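 also: ME-180 cervical cancer cells given 40 pM IL-6 alongside compound; SIE-controlled beta-lactamase reporter measured as 460/530 nm FRET emission ratio; % is scaled to controls: 0 for no effect and ±100 for the full control effect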); settings: ME-180 SIE beta-lactamase reporter, IL-6 stimulated, 5 h; at 7.69 µM (top of the series) unless noted
How it was run: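 ME-180 SIE-bla cells; overnight plating; cpd + IL-6 40 pM, 5 h, 37 C; LiveBLAzer 2.5 h RT; 460/530 nm emission ratio. Normalized to 300 pM IL-6 and 125 nM JAK inhibitor controls.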

[5] = target: Glucocorticoid receptor (Homo sapiens) (UniProt P04150); assay: GR-GFP Redistribution (AID 450;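 active = compounds whose dose series gives a full or clear partial fitted curve of increased nuclear translocation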; also: potency is read from the fitted curve at half-maximal effect); settings: U2OS GR-GFP nuclear translocation, laser cytometry, 2 h
[6] = target: Mitogen-activated protein kinase 10 (Mus musculus) (UniProt Q61831); assay: JNK3 AlphaScreen Assay (AID 530; active = well fitted curve in either direction with a large enough effect, not every such curve was filed as active;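 also: kinase came from lysate of stimulated human HepG2 cells; signal reports phosphorylation of biotinylated GST-cJun 1-79 at Ser73 with 10 µM ATP; % is scaled to controls: 0 for no effect and ±100 for the full control effect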)
How it was run: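 Room-temperature AlphaScreen kinase assay; pre-activated HepG2 lysate as JNK3 source, biotin-GST-cJun(1-79) substrate, 10 uM ATP, compound 15 min preincubation.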

[7] = target: 3',5'-cyclic-AMP phosphodiesterase 4B (Homo sapiens) (UniProt Q07343); assay: qHTS Assay for Inhibitors of PDE-IV (AID 607; active = well fitted activation curve with a large enough effect in the main read-out, with a control signal flat, not every such curve was filed as active; also: % of control where 0% means no effect)
How it was run: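 ACTOne HEK293 cells carry a modified cAMP-gated CNG channel and express endogenous PDE4; plated 1000 cells/well, compounds up to 22.9 uM final. Membrane-potential dye fluorescence (ex 535/em 590) was read; parental cells received 10 uM forskolin + 100 uM RO 20-1724.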

[8] = target: Cytochrome P450 3A4 (Homo sapiens) (UniProt P08684); assay: qHTS Assay for Inhibitors and Substrates of Cytochrome P450 3A4 (AID 884); also: potency is read from the fitted curve at half-maximal effect; nearly all actives have a fitted effect of over 50% in size
How it was run: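 20 nM human CYP3A4 with 25 uM Luciferin-PPXE (at KM) in 200 mM KPO4, preincubated 10 min with compound; NADPH regeneration started a 60 min RT reaction. Luciferin detected by luminescence, normalized to 57 uM ketoconazole as full inhibition.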

[9] = target: Cytochrome P450 3A4 (Homo sapiens) (UniProt P08684); assay: qHTS Assay for Activators of Cytochrome P450 3A4 (AID 885); also: nearly all actives have a fitted effect of over 65% in size
How it was run: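 20nM CYP3A4 + 25uM Luciferin-PPXE (=KM), 200mM KPO4; cpd 10 min RT; NADPH regen, 60 min RT; stop w/ detection buffer, 20 min; luminescence. Normalized to 57 uM ketoconazole.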

[10] = qHTS Assay for Lipid Storage Modulators (AID 1519; calls by dose curve); settings: Drosophila S3 cells, BODIPY lipid droplet/cell ratio, laser cytometry, cells loaded with oleic acid; for activity change, negative = inhibition: at 57.5 µM (top of the series)
How it was run: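 Cells seeded at 5,000 per well were treated with compounds over a concentration series and loaded with oleic acid (400 uM, as added). Lipid droplet fluorescence (488 nm excitation, 500-530 nm channel) was read by laser-scanning cytometry and normalized to 20 uM Triacsin C.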

[11] = target: Dual specificity protein kinase CLK4 (Homo sapiens) (UniProt Q9HAZ1); assay: qHTS Assay for Inhibitors of CDC-like Kinase 4 (ADP-FP Assay) (AID 1795); also: % is scaled to controls: 0 for no effect and ±100 for the full control effect; nearly all actives have a fitted effect of over 60% in size
How it was run: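 Recombinant human Clk4 (6.25 nM) phosphorylated RS repeat peptide (100 uM) with 1 uM ATP in Tris pH 7.5/MgCl2/EGTA/DTT/Triton buffer for one hour. ADP was quantified by Transcreener competitive fluorescence polarization against an ADP calibration curve.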

[12] = target: Ubiquitin carboxyl-terminal hydrolase 1 (Homo sapiens) (UniProt O94782); assay: Inhibitors of USP1/UAF1: Pilot qHTS (AID 504865);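 also: rhodamine fluorescence freed from ubiquitin-rhodamine substrate followed over time; top concentration of the series differs between compounds; % is scaled to controls: 0 for no effect and ±100 for the full control effect; nearly all actives have a fitted effect of over 35% in size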
How it was run: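 USP1/UAF1 complex (1nM) preincubated with compound 15 min at room temperature, then Ub-Rho substrate (150nM final) added. Fluorescence read kinetically at 480/540 nm, 6 reads every 60 seconds. Buffer: 50mM HEPES pH 7.8, 0.5mM EDTA, 0.1 mg/ml BSA, 1mM TCEP, 0.01% Tween-20.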

[13] = Primary qHTS for small molecule stabilizers of the endoplasmic reticulum resident proteome: Secreted ER Calcium Modulated Protein (SERCaMP) assay (AID 1508630); also: % is scaled to controls: 0 for no effect and ±100 for the full control effect
How it was run: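 GLuc-SERCaMP-expressing SH-SY5Y cells, pretreated 16 h with compound, are challenged with thapsigargin to empty ER calcium stores; after 4 h, coelenterazine is added directly to the medium and luminescence is imaged.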

[14] = target: Lysosomal acid glucosylceramidase (Homo sapiens) (UniProt P04062); assay: Glucocerebrosidase-p2 (AID 348; in the data active = potency below about 10 µM; also: potency is read from the fitted curve at half-maximal effect); settings: purified GBA, blue fluorogenic substrate, 40 min
How it was run: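 Compounds titrated from 0.6 nM upwards against 0.2 nM enzyme in pH 5.9 citric acid/KH2PO4, taurocholate, tween-20; blue fluorogenic substrate 80 uM, 40 min room temperature, stopped and read Ex 365/Em 440 for AC50.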

[15] = target: Glucocorticoid receptor (Homo sapiens) (UniProt P04150); assay: GR-EFC Redistribution (AID 451; calls by dose curve; also: potency is read from the fitted curve at half-maximal effect); settings: CHO-K1 GR-EFC translocation, beta-gal luminescence, 2 h
How it was run: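 Translocation of GR-ED fusion to nuclear EA restores b-gal, read by luminescence after 1 h room-temperature detection. Engineered CHO-K1 biosensor cells, 1,000/well, exposed 2 h at 37 C to titrations up to 46 uM final.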

[16] = Confirmation and Secondary Assay for Modulators of Hemoglobin Beta Chain Splicing at IVS2 654 locus (AID 910);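 also: HeLa cells stably carrying EGFP split by mutant beta-globin IVS2-654 intron; % of control where 0% means no effect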
How it was run: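 Readout: per-well total peak green fluorescence (488 nm ex, 500–520 nm em) from objects 5–250 µm, reflecting correct splicing of an EGFP-654 reporter. Compounds were applied for 2 days at 37 °C to overnight-plated HeLa EGFP-654 cells; controls were DMSO and 500 nM IVS2-654 PNA.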

[17] = Confirmation and Secondary Assay for Modulators of Hemoglobin Beta Chain Splicing at IVS2 705 locus (AID 930);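 also: HeLa cells stably expressing the EGFP-705 splicing reporter; GFP fluorescence per well restored by corrected splicing of the IVS2-705 intron in EGFP; % of control where 0% means no effect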
How it was run: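 Read-out: total peak GFP fluorescence per well (488 nm excitation, 500-520 nm emission) by laser-scanning cytometry. Cells: HeLa EGFP-705 splicing reporter, 2 days compound exposure in Optimem/2% FCS.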

[18] = target: Cytochrome P450 2C19 (Homo sapiens) (UniProt P33261); assay: qHTS Assay for Inhibitors and Substrates of Cytochrome P450 2C19 (AID 899); also: potency is read from the fitted curve at half-maximal effect; nearly all actives have a fitted effect of over 60% in size
How it was run: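 Reactions contain 5nM enzyme, 10uM Luciferin-H EGE (KM) and 50mM KPO4; compound preincubates 10 min at 37C, NADPH regeneration starts turnover for 60 min. Luminescence after detection reagent gives activity.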

[19] = measured here: cell count channel max response
[20] = measured here: lipid channel max response

Cytochrome P450 1A2 (Homo sapiens), sequence (P05177 whole entry, looked up): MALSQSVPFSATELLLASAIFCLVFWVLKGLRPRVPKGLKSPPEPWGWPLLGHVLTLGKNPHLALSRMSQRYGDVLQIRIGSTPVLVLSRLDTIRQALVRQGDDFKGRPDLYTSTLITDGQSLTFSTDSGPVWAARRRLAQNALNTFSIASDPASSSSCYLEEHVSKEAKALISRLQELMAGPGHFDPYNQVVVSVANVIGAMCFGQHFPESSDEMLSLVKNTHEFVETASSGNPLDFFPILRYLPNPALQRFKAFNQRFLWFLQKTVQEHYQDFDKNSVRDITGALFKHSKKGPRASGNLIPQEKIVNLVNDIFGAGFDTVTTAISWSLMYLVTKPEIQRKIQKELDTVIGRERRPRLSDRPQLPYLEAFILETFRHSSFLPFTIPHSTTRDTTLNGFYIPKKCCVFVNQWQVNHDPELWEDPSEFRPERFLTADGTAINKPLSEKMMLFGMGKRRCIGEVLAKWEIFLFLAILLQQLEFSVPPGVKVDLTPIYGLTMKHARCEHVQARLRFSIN
Ubiquitin carboxyl-terminal hydrolase 1 (Homo sapiens), sequence (O94782 whole entry, looked up): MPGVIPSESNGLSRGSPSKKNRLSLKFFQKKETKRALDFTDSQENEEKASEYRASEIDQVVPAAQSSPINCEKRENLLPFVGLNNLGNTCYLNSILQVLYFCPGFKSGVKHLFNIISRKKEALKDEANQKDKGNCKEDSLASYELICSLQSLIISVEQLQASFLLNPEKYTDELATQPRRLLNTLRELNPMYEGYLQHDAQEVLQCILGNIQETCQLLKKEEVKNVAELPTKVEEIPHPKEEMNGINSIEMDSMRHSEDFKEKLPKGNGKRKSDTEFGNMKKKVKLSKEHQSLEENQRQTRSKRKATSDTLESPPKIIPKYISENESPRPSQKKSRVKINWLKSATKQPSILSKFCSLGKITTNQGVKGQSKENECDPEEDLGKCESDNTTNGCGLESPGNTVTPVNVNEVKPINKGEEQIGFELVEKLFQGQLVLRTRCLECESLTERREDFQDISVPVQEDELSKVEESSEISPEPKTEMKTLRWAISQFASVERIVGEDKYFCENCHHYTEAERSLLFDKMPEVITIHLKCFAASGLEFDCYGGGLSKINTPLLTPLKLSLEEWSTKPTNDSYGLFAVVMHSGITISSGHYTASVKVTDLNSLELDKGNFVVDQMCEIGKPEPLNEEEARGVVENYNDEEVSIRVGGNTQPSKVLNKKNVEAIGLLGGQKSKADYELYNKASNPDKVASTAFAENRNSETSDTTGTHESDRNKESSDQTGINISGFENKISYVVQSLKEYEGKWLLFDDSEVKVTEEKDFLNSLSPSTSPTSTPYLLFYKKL
3',5'-cyclic-AMP phosphodiesterase 4B (Homo sapiens), sequence (Q07343 whole entry, looked up): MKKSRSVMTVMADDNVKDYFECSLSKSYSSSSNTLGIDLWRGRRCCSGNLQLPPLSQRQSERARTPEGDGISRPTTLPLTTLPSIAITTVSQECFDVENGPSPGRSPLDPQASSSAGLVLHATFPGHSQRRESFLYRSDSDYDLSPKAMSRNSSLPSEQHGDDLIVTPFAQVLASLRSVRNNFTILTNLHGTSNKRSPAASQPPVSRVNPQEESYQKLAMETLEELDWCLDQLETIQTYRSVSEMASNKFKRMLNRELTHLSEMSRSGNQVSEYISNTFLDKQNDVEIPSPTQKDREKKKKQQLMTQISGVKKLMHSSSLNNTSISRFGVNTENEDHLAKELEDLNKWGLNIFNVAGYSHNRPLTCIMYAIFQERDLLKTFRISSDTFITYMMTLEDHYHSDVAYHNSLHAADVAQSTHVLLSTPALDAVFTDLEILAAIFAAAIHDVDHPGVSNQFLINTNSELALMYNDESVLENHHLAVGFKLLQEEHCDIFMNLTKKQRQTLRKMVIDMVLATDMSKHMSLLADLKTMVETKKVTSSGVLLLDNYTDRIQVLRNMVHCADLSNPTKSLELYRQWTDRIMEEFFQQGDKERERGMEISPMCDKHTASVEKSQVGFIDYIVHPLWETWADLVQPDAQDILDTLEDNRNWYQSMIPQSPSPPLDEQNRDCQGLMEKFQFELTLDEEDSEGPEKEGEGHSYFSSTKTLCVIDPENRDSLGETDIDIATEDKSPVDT
Lysosomal acid glucosylceramidase (Homo sapiens), sequence (P04062 whole entry, looked up): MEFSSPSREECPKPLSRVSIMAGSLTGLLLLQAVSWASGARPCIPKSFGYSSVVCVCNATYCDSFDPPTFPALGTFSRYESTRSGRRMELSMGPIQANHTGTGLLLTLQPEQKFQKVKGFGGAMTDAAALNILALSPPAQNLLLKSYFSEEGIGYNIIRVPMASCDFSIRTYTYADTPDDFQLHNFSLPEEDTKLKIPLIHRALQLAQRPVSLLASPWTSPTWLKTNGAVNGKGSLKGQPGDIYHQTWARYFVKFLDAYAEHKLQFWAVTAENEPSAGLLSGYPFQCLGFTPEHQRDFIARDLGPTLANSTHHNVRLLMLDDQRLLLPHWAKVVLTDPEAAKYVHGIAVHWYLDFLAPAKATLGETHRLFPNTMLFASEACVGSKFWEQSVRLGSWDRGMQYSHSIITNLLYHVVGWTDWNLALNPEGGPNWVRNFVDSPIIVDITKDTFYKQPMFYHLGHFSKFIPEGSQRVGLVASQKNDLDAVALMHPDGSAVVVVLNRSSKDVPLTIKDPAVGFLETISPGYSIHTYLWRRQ
Dual specificity protein kinase CLK4 (Homo sapiens), sequence (Q9HAZ1 whole entry, looked up): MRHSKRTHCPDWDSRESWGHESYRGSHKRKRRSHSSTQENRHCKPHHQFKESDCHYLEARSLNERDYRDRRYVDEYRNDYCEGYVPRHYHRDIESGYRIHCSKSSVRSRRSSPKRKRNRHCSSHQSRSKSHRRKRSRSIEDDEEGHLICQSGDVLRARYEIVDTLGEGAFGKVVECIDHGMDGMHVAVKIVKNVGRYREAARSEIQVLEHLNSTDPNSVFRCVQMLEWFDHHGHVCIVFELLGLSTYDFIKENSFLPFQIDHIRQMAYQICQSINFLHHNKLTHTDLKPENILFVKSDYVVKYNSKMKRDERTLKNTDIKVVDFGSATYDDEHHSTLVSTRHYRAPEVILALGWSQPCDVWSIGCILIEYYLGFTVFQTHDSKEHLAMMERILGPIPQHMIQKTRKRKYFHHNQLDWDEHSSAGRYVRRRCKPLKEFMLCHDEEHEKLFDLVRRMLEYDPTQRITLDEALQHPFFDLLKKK
Cytochrome P450 3A4 (Homo sapiens), sequence (P08684 whole entry, looked up): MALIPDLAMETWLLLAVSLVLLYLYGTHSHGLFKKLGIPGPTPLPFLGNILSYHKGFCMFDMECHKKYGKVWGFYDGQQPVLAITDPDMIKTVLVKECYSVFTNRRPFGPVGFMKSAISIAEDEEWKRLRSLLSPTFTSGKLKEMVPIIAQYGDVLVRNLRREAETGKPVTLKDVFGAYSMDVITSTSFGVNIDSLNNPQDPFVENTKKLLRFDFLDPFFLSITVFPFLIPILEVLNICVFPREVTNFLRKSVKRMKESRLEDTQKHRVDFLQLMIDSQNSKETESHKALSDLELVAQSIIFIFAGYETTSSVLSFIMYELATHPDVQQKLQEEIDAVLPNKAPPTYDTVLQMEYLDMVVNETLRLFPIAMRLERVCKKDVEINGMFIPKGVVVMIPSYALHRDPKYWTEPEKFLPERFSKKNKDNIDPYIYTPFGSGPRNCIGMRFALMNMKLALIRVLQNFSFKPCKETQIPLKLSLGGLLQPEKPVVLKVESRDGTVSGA
Glucocorticoid receptor (Homo sapiens), sequence (P04150 whole entry, looked up, the tested form may be a part): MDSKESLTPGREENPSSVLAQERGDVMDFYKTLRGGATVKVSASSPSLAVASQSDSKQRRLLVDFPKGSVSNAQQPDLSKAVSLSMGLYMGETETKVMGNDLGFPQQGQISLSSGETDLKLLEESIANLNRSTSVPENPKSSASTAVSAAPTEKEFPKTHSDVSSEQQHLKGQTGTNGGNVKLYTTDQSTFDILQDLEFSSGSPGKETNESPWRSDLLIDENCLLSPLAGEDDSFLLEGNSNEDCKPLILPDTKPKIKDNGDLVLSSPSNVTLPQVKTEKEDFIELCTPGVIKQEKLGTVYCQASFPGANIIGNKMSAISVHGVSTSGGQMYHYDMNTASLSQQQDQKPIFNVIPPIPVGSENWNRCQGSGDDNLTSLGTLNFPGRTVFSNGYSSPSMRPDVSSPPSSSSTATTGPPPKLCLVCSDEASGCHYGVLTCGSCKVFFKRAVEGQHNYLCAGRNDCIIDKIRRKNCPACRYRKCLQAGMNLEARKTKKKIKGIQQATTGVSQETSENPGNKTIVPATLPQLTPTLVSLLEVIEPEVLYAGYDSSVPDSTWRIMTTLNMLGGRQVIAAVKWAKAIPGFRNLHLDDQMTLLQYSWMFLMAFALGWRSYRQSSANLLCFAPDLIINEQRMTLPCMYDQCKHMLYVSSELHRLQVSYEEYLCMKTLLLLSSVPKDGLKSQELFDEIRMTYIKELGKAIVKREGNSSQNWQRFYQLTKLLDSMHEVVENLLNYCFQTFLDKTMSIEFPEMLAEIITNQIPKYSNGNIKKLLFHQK
Cytochrome P450 2C19 (Homo sapiens), sequence (P33261 whole entry, looked up): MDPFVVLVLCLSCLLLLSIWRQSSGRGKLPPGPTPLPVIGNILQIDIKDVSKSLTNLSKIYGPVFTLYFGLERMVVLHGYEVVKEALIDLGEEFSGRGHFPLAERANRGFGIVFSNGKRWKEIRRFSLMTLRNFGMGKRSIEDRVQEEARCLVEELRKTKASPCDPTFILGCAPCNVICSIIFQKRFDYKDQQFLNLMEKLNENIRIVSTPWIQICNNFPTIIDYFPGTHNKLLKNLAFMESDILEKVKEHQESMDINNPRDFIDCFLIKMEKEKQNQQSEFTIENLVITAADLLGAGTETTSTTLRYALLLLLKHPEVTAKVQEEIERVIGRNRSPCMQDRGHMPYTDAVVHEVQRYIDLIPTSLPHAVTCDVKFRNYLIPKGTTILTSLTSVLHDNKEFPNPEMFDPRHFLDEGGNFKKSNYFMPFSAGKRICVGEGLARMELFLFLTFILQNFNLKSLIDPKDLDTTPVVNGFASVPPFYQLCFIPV

COc1ccc(CNc2ncncc2-c2cccnc2)c(OC)c1
activity change, negative = inhibition [1]: 3.11% (inactive) | Potency [2]: 3.16 µM (active) | activity change, negative = inhibition [3]: 4.08% (inactive) | activity, negative = inhibition [4]: 0.586% (inactive) | Potency [5]: > 46 µM (inactive) | outcome [6]: inactive | Potency [7]: inactive | Potency [8]: 0.501 µM (active) | Potency [9]: inactive | activity change, negative = inhibition [10]: 4.88% (inactive) | max response [10, 19]: 18.2% | max response [10, 20]: 22.7% | Potency [11]: inactive | Potency [12]: inactive | Potency [13]: inactive

COCCNc1cc(-c2ccccc2CN(C)C)ncn1
Potency [14]: > 11.4 µM (inactive) | activity change, negative = inhibition [1]: 1.28% (inactive) | Potency [2]: inactive | activity change, negative = inhibition [3]: -0.403% (inactive) | activity, negative = inhibition [4]: 13.5% (inactive) | Potency [5]: > 46 µM (inactive) | Potency [15]: > 46 µM (inactive) | outcome [6]: inactive | Potency [7]: inactive | outcome [16]: inactive | outcome [17]: inactive | activity change, negative = inhibition [10]: 4.45% (inactive) | max response [10, 19]: 21.8% | max response [10, 20]: 24.8% | Potency [12]: inactive | Potency [13]: inactive

CN(C)c1ncc2ncc(=O)n(C[C@H]3CCCO3)c2n1
activity change, negative = inhibition [1]: -16.4% (inactive) | activity change, negative = inhibition [3]: -6.33% (inactive) | activity, negative = inhibition [4]: -10.5% (inactive) | Potency [5]: > 9.22 µM (inactive) | Potency [15]: > 46 µM (inactive) | outcome [6]: inactive | Potency [7]: inactive | activity change, negative = inhibition [10]: 5.33% (inactive) | max response [10, 19]: -7.9% | max response [10, 20]: -4.59% | Potency [11]: inactive | Potency [12]: inactive | Potency [13]: inactive

COc1ccccc1-c1cncnc1Nc1ccc(F)cc1
Potency [14]: > 11.4 µM (inactive) | activity change, negative = inhibition [1]: -12.4% (inactive) | Potency [2]: 7.94 µM (active) | activity change, negative = inhibition [3]: 1.41% (inactive) | activity, negative = inhibition [4]: 4.34% (inactive) | Potency [5]: > 46 µM (inactive) | Potency [15]: > 46 µM (inactive) | outcome [6]: inactive | Potency [7]: inactive | Potency [8]: 0.158 µM (active) | Potency [9]: inactive | Potency [18]: 5.01 µM (active) | outcome [16]: inactive | outcome [17]: inactive | activity change, negative = inhibition [10]: 10.5% (inactive) | max response [10, 19]: 9.46% | max response [10, 20]: 20.1% | Potency [12]: inactive | Potency [13]: inactive

N#Cc1ccccc1-c1nc(NCCN2CCOCC2)c2ccccc2n1
Potency [14]: > 11.4 µM (inactive) | activity change, negative = inhibition [1]: 1.04% (inactive) | activity change, negative = inhibition [3]: -3.19% (inactive) | activity, negative = inhibition [4]: 2.02% (inactive) | Potency [5]: > 46 µM (inactive) | Potency [15]: > 46 µM (inactive) | outcome [6]: inactive | Potency [7]: inactive | activity change, negative = inhibition [10]: 4.61% (inactive) | max response [10, 19]: 14.8% | max response [10, 20]: 18.6% | Potency [11]: inactive | Potency [12]: inactive | Potency [13]: inactive

COc1ccc(CNc2cc(-c3cccc(C#N)c3)ncn2)c(OC)c1
Potency [14]: > 11.4 µM (inactive) | activity change, negative = inhibition [1]: -14.7% (inactive) | activity, negative = inhibition [4]: -2.42% (inactive) | Potency [5]: > 46 µM (inactive) | Potency [15]: > 46 µM (inactive) | outcome [6]: inactive | activity change, negative = inhibition [10]: 7.91% (inactive) | max response [10, 19]: 18.5% | max response [10, 20]: 23.9% | Potency [11]: inactive | Potency [12]: inactive | Potency [13]: inactive
